Test results published in the supplement of paper PMC3545927.
Some of the results follow. How many sequences the whole screen found active is unknown.

B1: HC1185 (peptide)
chain: CAPRTCRNMWAGNASASA
B2: HC12 (peptide)
chain: CAMEEDSQHLAGNASASA
B3: HC292 (peptide)
chain: CADLLVGSATAGNASASA
B4: HC2384 (peptide)
chain: CAEVPCHRISAGNASASA
B5: FS-1130 (peptide)
chain: CAKHQRAKRAAGNASASA
B6: FS-2206 (peptide)
chain: CARDQRSVLAAGNASASA
B7: FS-1569 (peptide)
chain: CASLGRAKRAAGNASASA
B8: FS-1420 (peptide)
chain: CASWGRVWRAAGNASASA
B9: HC736 (peptide)
chain: CASLLSPRPIAGNASASA
B10: HC1635 (peptide)
chain: CAAVRTKLKLAGNASASA
B11: FS-2693 (peptide)
chain: CARKKRIFNLAGNASASA
B12: FS-2068 (peptide)
chain: CARRKRNVNTAGNASASA
B13: FS-1968 (peptide)
chain: CARRKRKNKTAGNASASA
B14: FS-2450 (peptide)
chain: CARRKKQVGTAGNASASA
B15: FS-3158 (peptide)
chain: CARKKRNVNFAGNASASA
B16: HC1749 (peptide)
chain: CAMEECSQYLAGNASASA
B17: HC417 (peptide)
chain: CAPVVVGTTDAGNASASA
B18: HC2210 (peptide)
chain: CAEVVTSVWVAGNASASA
B19: FS-2440 (peptide)
chain: CARPRRDCVAAGNASASA
B20: FS-2500 (peptide)
chain: CARPRRDSAGAGNASASA
B21: FS-2741 (peptide)
chain: CARPRRDAAEAGNASASA
B22: FS-2165 (peptide)
chain: CARPRRLLQAAGNASASA
B23: FS-1762 (peptide)
chain: CARPRRDAEPAGNASASA
B24: HC1854 (peptide)
chain: CATKPCSGSWAGNASASA
B25: HC1970 (peptide)
chain: CAEVTTPCSGAGNASASA
B26: FS-2297 (peptide)
chain: CARRRRGAPEAGNASASA
B27: FS-2082 (peptide)
chain: CARRRRVVPEAGNASASA
B28: FS-2326 (peptide)
chain: CARARREALRAGNASASA
B29: FS-2787 (peptide)
chain: CARRRRGALRAGNASASA
B30: HC2110 (peptide)
chain: CAVDVVCCSMAGNASASA
B31: FS-575 (peptide)
chain: CAWRNRKKKTAGNASASA
B32: TR8 (peptide)
chain: CAGLVPRGSGAGNASASA
B33: HC1727 (peptide)
chain: CAMEECSFHLAGNASASA
B34: HC1372 (peptide)
chain: CASYSWTGALAGNASASA
B35: HC950 (peptide)
chain: CASGENLPYLAGNASASA
B36: HC176 (peptide)
chain: CAVGGVYLLPAGNASASA
B37: HC1325 (peptide)
chain: CAKKRTVVLTAGNASASA
B38: FS-2441 (peptide)
chain: CARPRRILNTAGNASASA
B39: FS-3258 (peptide)
chain: CARKRRALLIAGNASASA
B40: FS-2152 (peptide)
chain: CARKFRSGLIAGNASASA
B41: HC1382 (peptide)
chain: CAINALSNSLAGNASASA
B42: FS-2971 (peptide)
chain: CARKRRAVLTAGNASASA
B43: FS-2700 (peptide)
chain: CARKRRNLETAGNASASA
B44: HC1243 (peptide)
chain: CAEPDVAVLTAGNASASA
B45: FS-2322 (peptide)
chain: CASFRRAFLIAGNASASA
B46: FS-3194 (peptide)
chain: CARKRRANSLAGNASASA
B47: FS-2401 (peptide)
chain: CARQQRDEETAGNASASA

Molecular target: furin, P09958
Sequence (P09958 whole entry): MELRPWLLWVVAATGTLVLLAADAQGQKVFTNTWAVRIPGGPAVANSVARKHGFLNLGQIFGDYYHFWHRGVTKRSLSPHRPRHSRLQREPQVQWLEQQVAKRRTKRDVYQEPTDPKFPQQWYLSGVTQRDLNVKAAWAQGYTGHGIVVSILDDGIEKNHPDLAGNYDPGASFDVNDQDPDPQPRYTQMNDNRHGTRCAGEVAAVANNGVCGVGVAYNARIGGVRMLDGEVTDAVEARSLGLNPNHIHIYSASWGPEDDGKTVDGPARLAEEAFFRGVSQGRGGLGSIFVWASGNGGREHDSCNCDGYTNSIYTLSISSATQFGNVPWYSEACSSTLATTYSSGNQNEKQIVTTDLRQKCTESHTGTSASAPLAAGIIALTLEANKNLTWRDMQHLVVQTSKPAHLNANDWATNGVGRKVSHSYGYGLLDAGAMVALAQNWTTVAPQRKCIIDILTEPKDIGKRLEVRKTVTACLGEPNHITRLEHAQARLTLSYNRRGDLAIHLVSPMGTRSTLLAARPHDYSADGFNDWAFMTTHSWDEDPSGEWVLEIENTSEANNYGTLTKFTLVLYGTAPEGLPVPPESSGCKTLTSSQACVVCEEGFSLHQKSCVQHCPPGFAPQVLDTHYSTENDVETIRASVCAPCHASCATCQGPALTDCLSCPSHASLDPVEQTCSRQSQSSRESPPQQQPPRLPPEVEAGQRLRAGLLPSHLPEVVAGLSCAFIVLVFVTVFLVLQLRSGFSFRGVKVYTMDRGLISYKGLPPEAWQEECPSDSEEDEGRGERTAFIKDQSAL
Assay: furin cleavage Z-score vs untreated control; higher = more cleavage, active = 3.5 or more, inactive = 1 or less, 8 variable residues between constant flanks
Experimental: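 Multiplexed peptide-cDNA fusion cleavage assay. 8-mer variable peptides flanked by constant Cys-Ala (N-term) and Ala-Gly-Asn-Ala-Ser-Ala-Ser-Ala (C-term) and conjugated to a cDNA oligonucleotide were bead-immobilised via the N-terminus. They were treated with purified furin at a 1:10 enzyme:substrate ratio in 50 mM HEPES pH 7.5, 1 mM CaCl2, 100 mM NaCl for 7.5, 15 or 30 min. Released cDNA was counted by next-generation sequencing, and log counts versus no-furin controls were lowess-adjusted and converted to robust Z-scores.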

Row | Sequence | furin cleavage Z-score (7.5 min) | furin cleavage Z-score (15 min) | furin cleavage Z-score (30 min)
1 | B1 | -0.106 (inactive) | 1.74 | 0.874 (inactive)
2 | B2 | 1.39 | -0.675 (inactive) | -1.53 (inactive)
3 | B3 | -0.794 (inactive) | -0.376 (inactive) | -2.04 (inactive)
4 | B4 | -0.484 (inactive) | 0.399 (inactive) | 0.761 (inactive)
5 | B5 | 5.65 (active) | 4.42 (active) | 4.22 (active)
6 | B6 | -0.0379 (inactive) | -0.365 (inactive) | 2.37
7 | B7 | 5.19 (active) | 5.19 (active) | 3.67 (active)
8 | B8 | 0.424 (inactive) | -1.01 (inactive) | 0.706 (inactive)
9 | B9 | 0.821 (inactive) | -0.642 (inactive) | -0.193 (inactive)
10 | B10 | -0.516 (inactive) | 0.293 (inactive) | 1.05
11 | B11 | 0.592 (inactive) | 0.839 (inactive) | 0.689 (inactive)
12 | B12 | 9.71 (active) | 10.9 (active) | 8.02 (active)
13 | B13 | 0.116 (inactive) | -2.04 (inactive) | -0.0117 (inactive)
14 | B14 | -0.127 (inactive) | 1.03 | 0.188 (inactive)
15 | B15 | 10.3 (active) | 10.5 (active) | 8.52 (active)
16 | B16 | 0.871 (inactive) | 2.54 | 0.195 (inactive)
17 | B17 | -0.513 (inactive) | 0.318 (inactive) | -0.373 (inactive)
18 | B18 | -1.35 (inactive) | -0.635 (inactive) | 0.276 (inactive)
19 | B19 | 5.46 (active) | 5.89 (active) | 6.25 (active)
20 | B20 | 0.906 (inactive) | -0.366 (inactive) | 0.714 (inactive)
21 | B21 | 8.33 (active) | 11 (active) | 8.31 (active)
22 | B22 | -1.03 (inactive) | -0.941 (inactive) | -0.713 (inactive)
23 | B23 | 10.8 (active) | 12.9 (active) | 9.93 (active)
24 | B24 | -0.725 (inactive) | -0.656 (inactive) | -1.12 (inactive)

Row | Sequence | furin cleavage Z-score (7.5 min) | furin cleavage Z-score (15 min) | furin cleavage Z-score (30 min)
25 | B25 | 0.193 (inactive) | -0.206 (inactive) | -0.0766 (inactive)
26 | B26 | 6.8 (active) | 6.5 (active) | 6.23 (active)
27 | B27 | 1.92 | 5.11 (active) | 6.08 (active)
28 | B28 | 7.37 (active) | 9.91 (active) | 7.3 (active)
29 | B29 | 3.24 | 5.07 (active) | 6.59 (active)
30 | B30 | -1.67 (inactive) | -0.512 (inactive) | -0.588 (inactive)
31 | B31 | -0.592 (inactive) | -0.739 (inactive) | -1.25 (inactive)
32 | B32 | -1.24 (inactive) | -1.44 (inactive) | -1.84 (inactive)
33 | B33 | 2.23 | -1.03 (inactive) | 1.18
34 | B34 | -0.915 (inactive) | -0.282 (inactive) | 0.0526 (inactive)
35 | B35 | -0.962 (inactive) | 0.134 (inactive) | -0.522 (inactive)
36 | B36 | 1.19 | 0.0945 (inactive) | 0.538 (inactive)
37 | B37 | -0.725 (inactive) | -0.173 (inactive) | 0.000165 (inactive)
38 | B38 | -2.76 (inactive) | 0.234 (inactive) | 0.846 (inactive)
39 | B39 | 5.47 (active) | 5.56 (active) | 8.18 (active)
40 | B40 | -0.364 (inactive) | 0.099 (inactive) | -0.282 (inactive)
41 | B41 | -0.629 (inactive) | -0.0116 (inactive) | 0.458 (inactive)
42 | B42 | 8.83 (active) | 12.7 (active) | 10.3 (active)
43 | B43 | 7.71 (active) | 8.41 (active) | 8.69 (active)
44 | B44 | 0.073 (inactive) | 0.723 (inactive) | -1.2 (inactive)
45 | B45 | -1.89 (inactive) | -0.15 (inactive) | -1.34 (inactive)
46 | B46 | 6.54 (active) | 9.21 (active) | 5.81 (active)
47 | B47 | -0.691 (inactive) | -0.187 (inactive) | -3.21 (inactive)
